The values that follow come from PMC5700166.

Holding throughout (assay): protein-binding microarray (PBM); PBM: ~300 nM protein, 6 mM HEPES pH 7.8, 80 mM KCl, 0.5 mM EDTA, 0.5 mM EGTA, 6% glycerol, 35 ng/ul poly-dIdC, 1% milk, 1 h, room temperature; Ap Aiptasia and Nv Nematostella (sea anemones) / Co Capsaspora / Aq Amphimedon (sponge) / Dm Drosophila / Hu human; RHD is the Rel homology domain; high values mean tight binding
Common to all, as to conditions: dsDNA, one strand shown

For one test, the target named is T1, GST-Ap-NF-kB RHD (Exaiptasia pallida (Aiptasia), UniProt A0A913YAJ5 2-422).
T1 sequence: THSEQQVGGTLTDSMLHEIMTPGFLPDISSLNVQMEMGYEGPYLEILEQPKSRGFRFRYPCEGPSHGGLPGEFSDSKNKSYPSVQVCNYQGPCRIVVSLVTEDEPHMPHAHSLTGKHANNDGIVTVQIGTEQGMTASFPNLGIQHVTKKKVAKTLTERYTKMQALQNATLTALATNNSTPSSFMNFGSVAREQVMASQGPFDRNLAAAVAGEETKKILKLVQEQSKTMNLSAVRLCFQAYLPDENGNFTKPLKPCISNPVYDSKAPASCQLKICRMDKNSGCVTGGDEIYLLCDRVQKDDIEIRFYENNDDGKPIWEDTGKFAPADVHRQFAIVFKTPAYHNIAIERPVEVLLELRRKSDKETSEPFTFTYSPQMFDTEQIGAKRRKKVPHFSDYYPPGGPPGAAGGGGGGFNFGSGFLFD

The target in test [1] is T2, GST-Nv-NF-kB (Cys allele) (Nematostella vectensis, UniProt E5G601 2-411).
T2 sequence: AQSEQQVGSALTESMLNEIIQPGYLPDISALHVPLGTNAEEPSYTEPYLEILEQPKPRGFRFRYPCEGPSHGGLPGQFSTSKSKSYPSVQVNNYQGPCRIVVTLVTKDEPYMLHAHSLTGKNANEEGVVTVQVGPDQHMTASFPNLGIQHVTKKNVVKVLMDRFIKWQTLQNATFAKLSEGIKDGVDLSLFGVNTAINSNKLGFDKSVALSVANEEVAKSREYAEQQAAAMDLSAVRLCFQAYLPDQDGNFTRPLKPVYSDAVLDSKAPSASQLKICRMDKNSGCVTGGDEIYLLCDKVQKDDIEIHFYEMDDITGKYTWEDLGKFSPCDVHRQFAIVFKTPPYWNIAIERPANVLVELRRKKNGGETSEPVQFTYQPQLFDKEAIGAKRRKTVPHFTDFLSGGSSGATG

Test [2] has as its target T3, GST-Nv-NF-kB (Ser allele) (Nematostella vectensis, UniProt A7UNT2 2-411).
T3 sequence: T2 sequence with Q21R, C66S, S207N, E215Q, V217A, E225K, A268E, D399E

In the next test the target is T4, GST-Co-NF-kB (Capsaspora owczarzaki, UniProt F1ARL5 200-546).
T4 sequence: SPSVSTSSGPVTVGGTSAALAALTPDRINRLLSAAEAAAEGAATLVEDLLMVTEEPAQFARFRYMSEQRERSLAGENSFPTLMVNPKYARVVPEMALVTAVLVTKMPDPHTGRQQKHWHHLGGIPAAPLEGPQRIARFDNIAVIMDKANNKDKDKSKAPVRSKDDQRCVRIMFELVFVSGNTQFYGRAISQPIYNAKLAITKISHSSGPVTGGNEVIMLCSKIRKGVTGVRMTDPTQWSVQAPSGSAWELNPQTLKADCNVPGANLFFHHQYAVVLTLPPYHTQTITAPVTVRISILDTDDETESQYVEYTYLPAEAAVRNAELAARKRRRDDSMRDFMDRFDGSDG

In the next test the target is T5, GST-Dm-Relish (Drosophila melanogaster, UniProt Q94527 99-473).
T5 sequence: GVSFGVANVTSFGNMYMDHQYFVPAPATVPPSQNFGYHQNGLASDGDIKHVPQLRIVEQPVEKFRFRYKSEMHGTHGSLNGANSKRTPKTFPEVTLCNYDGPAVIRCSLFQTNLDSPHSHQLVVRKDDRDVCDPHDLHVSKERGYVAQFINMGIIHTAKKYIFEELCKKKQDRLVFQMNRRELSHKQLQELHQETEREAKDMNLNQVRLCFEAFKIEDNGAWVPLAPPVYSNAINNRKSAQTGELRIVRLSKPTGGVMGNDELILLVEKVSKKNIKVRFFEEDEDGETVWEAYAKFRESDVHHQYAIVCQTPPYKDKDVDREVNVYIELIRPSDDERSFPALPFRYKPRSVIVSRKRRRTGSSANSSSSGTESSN

The target in the next test is T6, GST-Aq-NF-kB (Amphimedon queenslandica, UniProt A9Y5G7 2-389).
T6 sequence: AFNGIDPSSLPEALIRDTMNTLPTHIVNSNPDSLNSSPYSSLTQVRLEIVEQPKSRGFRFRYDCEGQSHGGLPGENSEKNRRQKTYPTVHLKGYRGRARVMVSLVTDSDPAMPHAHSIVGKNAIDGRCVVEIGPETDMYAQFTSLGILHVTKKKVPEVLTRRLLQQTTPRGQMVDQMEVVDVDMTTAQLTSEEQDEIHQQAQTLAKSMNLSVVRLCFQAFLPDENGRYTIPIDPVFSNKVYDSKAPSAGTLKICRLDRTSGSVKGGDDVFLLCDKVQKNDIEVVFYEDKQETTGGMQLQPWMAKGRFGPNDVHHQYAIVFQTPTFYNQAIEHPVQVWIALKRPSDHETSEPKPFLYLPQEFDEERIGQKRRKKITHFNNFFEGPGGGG

Another test has as its target GST-Hu-p50 (Homo sapiens, UniProt P19838 7-356).

Where a chain is given by its changes, count along the chain named.

GST-Hu-p50, sequence (P19838 7-356): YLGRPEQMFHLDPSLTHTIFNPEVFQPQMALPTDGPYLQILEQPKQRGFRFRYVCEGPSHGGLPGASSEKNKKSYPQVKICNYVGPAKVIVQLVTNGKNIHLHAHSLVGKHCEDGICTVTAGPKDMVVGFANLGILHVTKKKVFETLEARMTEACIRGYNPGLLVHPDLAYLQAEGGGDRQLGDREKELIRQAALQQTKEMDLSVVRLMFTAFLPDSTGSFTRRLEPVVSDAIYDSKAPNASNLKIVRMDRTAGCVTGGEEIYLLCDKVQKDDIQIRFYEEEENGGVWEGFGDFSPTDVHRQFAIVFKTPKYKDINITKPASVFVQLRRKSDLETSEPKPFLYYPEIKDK

Take “CCGATTAACATCACCCTTTCCCCTGATGTTAATCGGGTCTTGATTCGCTTGACGCTGCTG”: the binding signal in the test with GST-Ap-NF-kB RHD came to 4.99 z-score; in test [1] it was 5.19 z-score; in test [2], 7.16 z-score; in the test with GST-Co-NF-kB it was 5.72 z-score; in the test with GST-Dm-Relish, 1.82 z-score; with GST-Aq-NF-kB it was 4.33 z-score. In the test with GST-Hu-p50, this sequence came in with a binding signal of 3.91 z-score.
Regarding “CCGATTAACATCAGGAACTCCCATGATGTTAATCGGGTCTTGATTCGCTTGACGCTGCTG”, the binding signal in the test with GST-Ap-NF-kB RHD was determined as 2.86 z-score; in test [1], 2.53 z-score; in test [2], 1.04 z-score; with GST-Co-NF-kB it was 1.08 z-score; with GST-Dm-Relish, 4.29 z-score; in the test with GST-Aq-NF-kB it was 3.71 z-score. Moreover, in the test with GST-Hu-p50, the binding signal worked out at 1.95 z-score.
In the case of “CCGATTAACATCAGGGTATTTAATGATGTTAATCGGGTCTTGATTCGCTTGACGCTGCTG”, the binding signal with GST-Ap-NF-kB RHD is 2.74 z-score; in test [1], 4.26 z-score; in test [2], 4.73 z-score; with GST-Co-NF-kB, 1.37 z-score; with GST-Dm-Relish it was 3.25 z-score; with GST-Aq-NF-kB, 4.14 z-score. The binding signal with GST-Hu-p50 turned out to be 4.41 z-score.
Turning to “CCGATTAACATCAAACTTCCCCGTGATGTTAATCGGGTCTTGATTCGCTTGACGCTGCTG”, the binding signal was 6.81 z-score with GST-Ap-NF-kB RHD; 8.41 z-score in test [1]; 8.97 z-score in test [2]; 8.65 z-score with GST-Co-NF-kB; 7.92 z-score in the test with GST-Dm-Relish; 7.04 z-score with GST-Aq-NF-kB. In the test with GST-Hu-p50, this sequence yielded a binding signal of 6.45 z-score.
As to “CCGATTAACATCAAAACTCCCCTTGATGTTAATCGGGTCTTGATTCGCTTGACGCTGCTG”, the binding signal was 8.31 z-score with GST-Ap-NF-kB RHD; 7.73 z-score in test [1]; 8.37 z-score in test [2]; 4.59 z-score with GST-Co-NF-kB; 7.49 z-score in the test with GST-Dm-Relish; 7.22 z-score in the test with GST-Aq-NF-kB. The sequence further gave a binding signal with GST-Hu-p50 of 6.44 z-score.
As to “CCGATTAACATCACGGGGATTTATGATGTTAATCGGGTCTTGATTCGCTTGACGCTGCTG”, the binding signal with GST-Ap-NF-kB RHD was found to be 7.32 z-score; in test [1], 7.95 z-score; in test [2], 8.97 z-score; with GST-Co-NF-kB, 4.67 z-score; in the test with GST-Dm-Relish, 8.32 z-score; with GST-Aq-NF-kB it was 5.47 z-score. The sequence further yielded a binding signal with GST-Hu-p50 of 6.63 z-score.
Consider “CCGATTAACATCAATTTACCCCCTGATGTTAATCGGGTCTTGATTCGCTTGACGCTGCTG”, for which the binding signal was determined as 6.21 z-score with GST-Ap-NF-kB RHD; 4.95 z-score in test [1]; 6.18 z-score in test [2]; 8.79 z-score in the test with GST-Co-NF-kB; 3.42 z-score with GST-Dm-Relish; 4.56 z-score in the test with GST-Aq-NF-kB. Moreover, in the test with GST-Hu-p50, the binding signal was 5.04 z-score.
Take “CCGATTAACATCAAGGGACTTTCTGATGTTAATCGGGTCTTGATTCGCTTGACGCTGCTG”: the binding signal with GST-Ap-NF-kB RHD was determined as 7.14 z-score; in test [1], 9.44 z-score; in test [2], 8.36 z-score; with GST-Dm-Relish it was 7.3 z-score; with GST-Aq-NF-kB, 7.13 z-score; with GST-Hu-p50, 5.98 z-score.
Consider “CCGATTAACATCAATAAACCCCCTGATGTTAATCGGGTCTTGATTCGCTTGACGCTGCTG”, for which the binding signal with GST-Ap-NF-kB RHD came out at 7.76 z-score; in test [1], 6.85 z-score; in test [2] it was 7.79 z-score; in the test with GST-Co-NF-kB, 2.94 z-score; in the test with GST-Dm-Relish it was 9.45 z-score; in the test with GST-Aq-NF-kB it was 6.33 z-score. The binding signal in the test with GST-Hu-p50 came out at 6.85 z-score.
Consider “CCGATTAACATCAGGGACATCCCTGATGTTAATCGGGTCTTGATTCGCTTGACGCTGCTG”, for which the binding signal in the test with GST-Ap-NF-kB RHD is 5.51 z-score; in test [1], 6.99 z-score; in test [2] it was 4.22 z-score; with GST-Dm-Relish, 7.71 z-score; with GST-Aq-NF-kB, 7.32 z-score; in the test with GST-Hu-p50, 3.84 z-score.
Turning to “CCGATTAACATCAGGGTACTACCTGATGTTAATCGGGTCTTGATTCGCTTGACGCTGCTG”, the binding signal with GST-Ap-NF-kB RHD was 2.34 z-score; in test [1], 1.63 z-score; in test [2], 2.2 z-score; with GST-Dm-Relish, 1.62 z-score; with GST-Aq-NF-kB, 4.13 z-score; with GST-Hu-p50 it was 1.43 z-score.
